Source: PubChem BioAssay (several laboratories)
Shown are actives, neighbours in structure and some others; about 1.2% of the full set was active somewhere.
NR1D1 modulator: modulators of Rev-erb alpha DNA binding, primary screen, biochemical, FITC-DNA, fluorescence polarization, uHTS | Nuclear receptor subfamily 1 group D member 1 (Homo sapiens), P20393 | activity, % at 10 µM | hit rate 0.79% among 370,000 | Rev-erbα–FITC-DNA binding, 90 min;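 active = activity above about 14%, limit read from the data; passing the limit was not always enough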
PKA-R1A act: activators of PKA-R1A holoenzyme, primary screen, biochemical, fluorescence polarization, Cy5-IP20, bovine R1A, mouse PKAc; PKA-R1A dissociation; scaled: DMSO 0%, 113 µM cGMP 100%; hit rate 0.083% among 340,000; cAMP-dependent protein kinase type I-alpha regulatory subunit (Bos taurus) + …; activation, % at 11.4 µM;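 active = percent activation above the mean of all tested compounds plus 3 SD, cut at about 19% in these data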;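 also: higher means more PKAc released from R1A so a rise in polarization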
PKA-R2B activ: activators of PKA-R2B holoenzyme, primary screen, biochemical, fluorescence polarization, Cy5-IP20, human; activation, % at 11.4 µM; cAMP-dependent protein kinase catalytic subunit beta (Homo sapiens) + cAMP-dependent …; hit rate 0.079% among 340,000; PKA-R2B holoenzyme dissociation; R2B truncated from residue 108, S112A mutant; 0% DMSO only, 100% 113 µM cGMP;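 active = activation above a cutoff set at the mean over all compounds plus 3 SD, cut at about 18% in these data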;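 also: higher means more holoenzyme dissociation and a rise in polarization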
Target sequence (P31323 whole entry, looked up, other chains not shown, the tested form may be a part): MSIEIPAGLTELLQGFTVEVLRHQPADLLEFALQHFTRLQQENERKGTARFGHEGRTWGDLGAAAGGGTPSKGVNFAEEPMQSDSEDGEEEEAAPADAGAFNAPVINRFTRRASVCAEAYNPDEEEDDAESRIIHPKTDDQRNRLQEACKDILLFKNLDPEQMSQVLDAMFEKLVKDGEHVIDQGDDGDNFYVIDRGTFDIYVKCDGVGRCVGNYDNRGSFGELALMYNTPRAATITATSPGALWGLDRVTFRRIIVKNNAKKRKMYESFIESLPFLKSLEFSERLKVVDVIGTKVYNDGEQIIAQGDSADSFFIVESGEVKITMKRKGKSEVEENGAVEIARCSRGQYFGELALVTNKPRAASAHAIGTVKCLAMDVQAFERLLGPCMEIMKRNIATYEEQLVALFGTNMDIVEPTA
PG9 binder: binders of HIV-1 gp120 antibody PG9, primary screen, biochemical, TR-FRET | HIV-1 gp120 / PG9 antibody interaction | TR-FRET gp120-PG9 antibody binding | inhibition, % at 6.7 µM | hit rate 0.43% among 360,000 | AID 624416, 2012; in the data active = inhibition above about 8.5%
NR1D1 mod conf: modulators of Rev-erb alpha DNA binding, confirmation, biochemical, FITC-DNA, fluorescence polarization, single point | shares compounds with NR1D1 modulator | 90 min | activation, % at 25 µM | hit rate 61% among 3,000;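 active = activation at or above a set limit, or at least 3 SD above the negative control mean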
RORg DNA counter: modulation of RORgamma DNA binding, dose response, counter-screen for Rev-erb alpha modulator project, biochemical, fluorescence polarization, FITC-DNA. shares compounds with NR1D1 modulator. IC50, µM. AID 1259320, 2017. purified RORgamma protein-FITC-DNA binding. hit rate 8% among 910;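 active = Compounds whose fitted half-maximal concentration for disrupting protein-DNA binding is below 10 micromolar; the record names Rev-erb in its text, so the target is in doubt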
Of the large screens only hits and unclear results are named; the others gave an inactive call (follow-up assays come after a bar, where shown).

Cc1ccc(CN2C(C(=O)NC3CCCC3)CSCCS2(=O)=O)cc1 (stereo not given)	none (no result: PKA-R1A act, PKA-R2B activ, PG9 binder)
CCOC(=O)c1sc(NC(=O)c2ccccc2F)c(C(N)=O)c1C	NR1D1 modulator 20 | NR1D1 mod conf inactive
O=C(NCc1ccc(C(F)(F)F)cc1)O[C@H]1CC[C@@]23CCCN2C(=O)CCC[C@H]3C1	none (no result: PKA-R1A act, PKA-R2B activ, PG9 binder)
COc1cc(NC(=O)c2n[nH]c(=O)c3ccccc23)cc(OC)c1	NR1D1 modulator 26 | NR1D1 mod conf 20
COc1ccccc1NC(=O)c1nnn(CC(=O)Nc2cc(C)cc(C)c2)c1N	none
Oc1ccc2ccccc2c1N=Nc1ccccc1F	NR1D1 modulator 19 | NR1D1 mod conf inactive
Clc1ccccc1NN(Cc1ccncc1)c1ccccc1Cl	NR1D1 modulator 18 | NR1D1 mod conf inactive
C[C@@H]1[C@@H](c2ccccc2)c2cc3ccccc3nc2C(=O)C[C@@H]1C(=O)N1CCCC1	none (no result: PKA-R1A act, PKA-R2B activ, PG9 binder)
N#Cc1c(-c2ccccc2Cl)cc(C2CC2)nc1N	none
CC(C)(C)OC(=O)NCc1ccccc1/C=C/S(=O)(=O)NCc1ccc(F)cc1	none (no result: PKA-R1A act, PKA-R2B activ, PG9 binder)
CCCC(=O)N1CCC[C@]2(CC[C@H](CCC(=O)OCC)O2)C1	none (no result: PKA-R1A act, PKA-R2B activ, PG9 binder)
CCOC(=O)[C@]12CCCCC/C=C\1N(Cc1ccc(OC)cc1)C(=O)[C@H]2CC(=O)N1CCN(C(=O)c2ccco2)CC1	none (no result: PKA-R1A act, PKA-R2B activ, PG9 binder)
O=c1c(Cl)c(N2CCN(S(=O)(=O)c3ccc(F)cc3)CC2)cnn1-c1cccc(Cl)c1	NR1D1 modulator 28 | NR1D1 mod conf 28
O=S(=O)(c1ccc(Cl)s1)N1CCC(c2nc3ccccc3o2)CC1	none (no result: PKA-R1A act, PKA-R2B activ, PG9 binder)
CN(Cc1ccccc1)C(=O)OCc1cn(Cc2ccc(C(F)(F)F)cc2)nn1	none (no result: PKA-R1A act, PKA-R2B activ, PG9 binder)
COc1ccc(Cn2c3ccc(OC)cc3c3nc4ccccc4nc32)cc1	NR1D1 modulator 25 | NR1D1 mod conf 23
CCCC[C@@H]1C(=O)N2N=Cc3cc(C)c(C)cc3[C@H]2N2N=Cc3cc(C)c(C)cc3[C@@H]12	none (no result: PKA-R1A act, PKA-R2B activ, PG9 binder)
N#Cc1cc2cc3c(cc2nc1SCC(=O)N1CCOCC1)OCCO3	NR1D1 modulator 17 | NR1D1 mod conf inactive
O=C(O)c1cccc(C(=O)c2cccc3ccccc23)c1	none
CCOc1ccc(N=Nc2c(=O)[nH]n3c(=O)cc(C)[nH]c23)cc1	NR1D1 modulator 25 | NR1D1 mod conf 41 | RORg DNA counter inactive
CCc1ccc2[nH]c(C(=O)Nc3ccc(C)c(F)c3)cc2c1	none
CCOC(=O)Cn1c(=NC(=O)C2CC2)sc2c(C)cc(C)cc21	NR1D1 modulator 18, PG9 binder 21 | NR1D1 mod conf inactive
Cc1cc(C)nc(NS(=O)(=O)c2ccc(N/C=C\C(=O)c3ccc(Cl)cc3)cc2)n1	none
Cc1ccc(C(=O)Nc2nnc(S(=O)(=O)N3CCN(c4ccc(F)cc4)CC3)s2)cc1	none
CN1C(=O)c2cc(NC(=O)c3ccccc3)ccc2OC[C@H]2O[C@@H](CC(=O)NCC3CC3)CC[C@@H]21	NR1D1 modulator 34 (no result: PKA-R1A act, PKA-R2B activ, PG9 binder) | NR1D1 mod conf 22
CCOc1ccccc1NC(=O)c1nnn(CC(=O)Nc2cc(C)cc(C)c2)c1N	NR1D1 modulator 21 | NR1D1 mod conf 32 | RORg DNA counter inactive
CCc1ccc(CCNC(=O)OCCCN2CCC3(CCC(c4ccccc4)CC3)C2=O)cc1 (stereo not given)	none (no result: PKA-R1A act, PKA-R2B activ, PG9 binder)
C[C@H]1COc2cc(F)ccc2S(=O)(=O)N1C	none (no result: PKA-R1A act, PKA-R2B activ, PG9 binder)
CC(=O)c1ccc(NC(=O)COc2ccccc2C(=O)Nc2ccccc2)cc1	none
CCN1/C(=C/c2ccc3cc(C)ccc3[n+]2CC)Sc2cc(C)ccc21	NR1D1 modulator 29 | NR1D1 mod conf 51 | RORg DNA counter inactive
O=C(CC1CCCC1)N1CC[C@H]2[C@H](CCCN2Cc2cc(F)cc(F)c2)C1	none (no result: PKA-R1A act, PKA-R2B activ, PG9 binder)
CCc1cc2ccc(C)cc2nc1SCC(=O)Nc1cc(C)on1	NR1D1 modulator 17 | NR1D1 mod conf inactive
CC1(c2nnnn2Cc2ccccc2)CCCC(=O)N1Cc1cccs1 (stereo not given)	none (no result: PKA-R1A act, PKA-R2B activ, PG9 binder)
